The text below walks through data of PubChem BioAssay.

Active and inactive are the calls of the source. Unless noted, no rule for the calls is given here.

Broadly, the inhibition is the relative decrease from the control value, in per cent.

Assay [1] relates to Hepatitis C virus NS3 helicase. As to the kind of experiment: HCV NS3 helicase inhibitors, primary screen, biochemical, fluorescence polarization, LOPAC1280 library (AID 687035; in the data active = inhibition above about 37%). To be noted: Purified HCV NS3 helicase, Cy5-dT15 ssDNA binding fluorescence polarization; stronger effect = higher value; concentration not given here. For orientation: Polarisation of emitted light reports the rotation of a fluorescent probe.

Assay [2] in a line: Cy5 fluorescence quenching or enhancement artefacts, artefact control for HCV NS3 helicase inhibitor project, biochemical, LOPAC1280 (AID 687037). The note with it: Cy5-DNA-NS3h complex fluorescence interference counterscreen. In general terms: The purpose of a counterscreen is to sort out artefacts and off-target activity.
Assay [3] in a line: stimulators of nuclear beta-catenin in C2C12, primary screen, imaging, WNT3A-conditioned medium, mouse C2C12, NPC library (AID 1117326; in the data active = nuclear beta-catenin stimulation mostly above about 4.2%, no sharp cut-off; inactive = mostly below about 10%). To be noted: stronger effect = higher value.
The nature of assay [4]: stimulators of insulin release from INS-1E, primary screen, cell-based, 5 mM glucose, NPC library (AID 1117329;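 active = compound raises insulin release from rat beta cells at 5 mM glucose, no numeric limit stated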). The note with it: rat INS-1E insulin secretion, at 10 µM, stronger effect = higher value.
The nature of assay [5]: growth inhibition of GSK3B-pretreated HCT116 cells – cell-based, CellTiter-Glo, 0.2 to 20 µM (AID 1117336;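 active = compounds lowering colon cancer cell viability after pretreatment blocking the GSK3B kinase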). To be noted: HCT116 viability after GSK3B inhibitor, at 20 µM, stronger effect = higher value. (Cellular ATP, detected with luciferase, serves as a proxy for viable cell number.)
Assay [6] is described as follows: inhibition of endothelial tube formation, primary screen, imaging, VEGF stimulated, CD31 staining, tube area, NPC library (AID 1117340;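 active = compound that reduces growth-factor-driven endothelial tube area in a mixed cell culture, no cutoff stated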). The note with it: VEGF-stimulated ADSC/ECFC co-culture, at 10 µM, stronger effect = higher value.
Assay [7] is described as follows: glucagon-like peptide 1 release enhancers, primary assay, NCI-H716 cell line, NPC library (AID 1117341;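 active = compound raises GLP1 secretion from the human gut endocrine cells, with no numeric limit stated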). To be noted: NCI-H716 cells, at 10 µM, stronger effect = higher value.
Assay [8] is described as follows: HCT116 colon cancer cell growth inhibition, primary screen, CellTiter-Glo luminescence, NPC library (AID 1117342;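 active = compounds that lower survival of HCT116 colon cancer cells in the luminescence readout, no numeric limit stated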). The note with it: at 20 µM (top of the series).
The nature of assay [9]: CellTiter-Glo luminescent readout of SW480 viability loss, NPC library primary (AID 1117343;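 active = compounds that lower viability of the colon cancer cells in the luminescence readout, with no numeric limit stated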). To be noted: CellTiter-Glo luminescence; at 20 µM (top of the series).
The nature of assay [10]: decreased DLD-1 cellular survival, CellTiter-Glo luminescent readout, NPC compound collection, primary HTS (AID 1117346;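 active = compounds that lower survival of DLD-1 colon cancer cells in the luminescence readout, no cutoff given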). The note with it: DLD-1 viability, CellTiter-Glo luminescence; at 20 µM (top of the series).
Assay [11] concerns the target 6-phosphogluconate dehydrogenase, decarboxylating (Homo sapiens) (UniProt P52209). Description: 6PGD enzyme inhibitors, primary screen, biochemical, human, recombinant enzyme, NADPH absorbance (AID 1159550;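 active = at least 20% inhibition of 6-phosphogluconate dehydrogenase activity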). The note with it: recombinant 6PGD, NADPH absorbance 341 nm; at 10 µM; stronger effect = higher value.
The nature of assay [12]: Cy5 fluorescence interference with SSB-bound oligo, artefact control for HCV NS3 helicase inhibitor project, biochemical, NIH Clinical Collection, E. coli SSB (AID 743268).
Assay [13] relates to Hepatitis C virus NS3 helicase. As to the kind of experiment: HCV NS3 helicase inhibitors, primary screen, biochemical, fluorescence polarization, NIH Clinical Collection (AID 743270). The note with it: NS3 helicase binding to Cy5-dT15 DNA, stronger effect = higher value, concentration not given here.
The target in assay [14] is Single-stranded DNA-binding protein (Escherichia coli (strain K12)) (UniProt P0AGE0). Description: E. coli SSB displacement from DNA, counter-screen for HCV NS3 helicase inhibitor project, biochemical, fluorescence polarization, NIH Clinical Collection (AID 743271; in the data active = inhibition above about 28%). The note with it: stronger effect = higher value, concentration not given here.
Assay [15] can be described thus: fluorescence interference in NS3h assay format, artefact control for HCV NS3 helicase inhibitor project, biochemical, NIH Clinical Collection (AID 743272).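 Also: HCV NS3 helicase with a Cy5 labelled single stranded DNA probe.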 The note with it: fluorescence interference counterscreen, stronger effect = lower value.
Assay [16] concerns Neuropilin-2 / VEGF-C interaction (human). As to the kind of experiment: inhibitors of NRP2–VEGF-C binding, biochemical, microplate binding format, z-score (AID 743281). The note with it: microplate NRP2/VEGF-C binding assay; stronger effect = lower value.

6-phosphogluconate dehydrogenase, decarboxylating (Homo sapiens), sequence (P52209 whole entry, looked up): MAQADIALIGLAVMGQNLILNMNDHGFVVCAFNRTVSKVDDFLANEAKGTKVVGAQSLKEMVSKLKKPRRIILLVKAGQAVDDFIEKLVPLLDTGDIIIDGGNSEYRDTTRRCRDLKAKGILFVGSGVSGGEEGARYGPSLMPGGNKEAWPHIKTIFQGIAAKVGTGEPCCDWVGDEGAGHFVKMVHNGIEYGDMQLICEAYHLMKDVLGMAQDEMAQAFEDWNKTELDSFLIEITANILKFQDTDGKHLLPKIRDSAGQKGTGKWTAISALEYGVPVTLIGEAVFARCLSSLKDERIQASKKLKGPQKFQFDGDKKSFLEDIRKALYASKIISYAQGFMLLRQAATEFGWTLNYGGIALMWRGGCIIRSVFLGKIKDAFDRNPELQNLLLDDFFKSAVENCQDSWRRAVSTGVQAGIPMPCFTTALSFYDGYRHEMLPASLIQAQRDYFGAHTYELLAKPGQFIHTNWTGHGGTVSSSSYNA

`CCn1cc(C(=O)O)c(=O)c2cc(F)c(N3CCNC(C)C3)c(F)c21` (centres undefined): the inhibition in [1] was -1% (inactive); in [11] it was -3.66% (inactive). Further, the fluorescence ratio (interference) in [2] is 1 (inactive). Also, the nuclear beta-catenin stimulation is 1.8% (inactive) in assay [3] (at 10 µM) and 1.2% in [3] (stimulation, at 2 µM). Also, in assay [4], the insulin secretion stimulation is 1.7% (inactive). Besides, the viability decrease in assay [5] was 15.3% (inactive). The tube area decrease in assay [6] was -13.3% (inactive). Also, the GLP1 secretion stimulation in [7] was -0.4% (inactive). Further, in assay [8], the inhibition of viability was 0.55% (inactive). Moreover, the viability decrease (inhibition) in assay [9] is -10.7% (inactive); in assay [10], -20.1% (inactive).

Turning to `CNC[C@H](O)c1ccc(O)c(O)c1`, the inhibition in assay [1] is -5% (inactive); in assay [11], -1.63% (inactive). For the same compound, in [2], the fluorescence ratio (interference) is 1 (inactive). Besides, the nuclear beta-catenin stimulation in assay [3] (at 10 µM) was 0.3% (inactive); in assay [3] (stimulation, at 2 µM) it was 0.2%. Moreover, the insulin secretion stimulation in [4] is -2.3% (inactive). Further, the viability decrease in [5] is 31.1% (inactive). Further, in assay [6], the tube area decrease was -5.3% (inactive). Also, the GLP1 secretion stimulation in [7] was 2.1% (inactive). Also, in assay [8], the inhibition of viability was -7.2% (inactive). In addition, the viability decrease (inhibition) was 64.8% (active) in assay [9] and 23.9% (inactive) in assay [10].

As to `CC(C)COCC(CN(Cc1ccccc1)c1ccccc1)N1CCCC1` (centres undefined), the figures for the inhibition in assay [1] and in assay [11] were 0% (inactive) and 1.94% (inactive), respectively. Further, the fluorescence ratio (interference) in [2] was 1 (inactive). For the same compound, the nuclear beta-catenin stimulation is 0.1% (inactive) in assay [3] (at 10 µM) and -1.8% in assay [3] (stimulation, at 2 µM). Further, the insulin secretion stimulation in assay [4] is 4.8% (inactive). The viability decrease in [5] was 98% (active). Further, the tube area decrease in [6] is 32.8% (inactive). Besides, the GLP1 secretion stimulation in [7] was 4.3% (inactive). In addition, the inhibition of viability in assay [8] was 105% (active). Also, the viability decrease (inhibition) in assay [9] was 117% (active); in assay [10], 97% (active).

With `NCCCC(=O)O`, the fluorescence ratio (interference) in [2] was 1 (inactive). Further, the nuclear beta-catenin stimulation is 2.4% (inactive) in [3] (at 10 µM) and 1.9% in [3] (stimulation, at 2 µM). For the same compound, the insulin secretion stimulation in assay [4] is -0.7% (inactive). In addition, the viability decrease in assay [5] was 3.2% (inactive). Moreover, the tube area decrease in [6] was 12% (inactive). Besides, the GLP1 secretion stimulation in assay [7] was 1.6% (inactive). Further, the inhibition of viability in assay [8] is 1.3% (inactive). The values for the viability decrease (inhibition) in assay [9] and in assay [10] were 10.4% (inactive) and 0.95% (inactive), respectively. In addition, the inhibition in [11] was 15.9% (inactive).

For `Cc1ncc([N+](=O)[O-])n1CCO`, the figures for the fluorescence ratio in [12] and in assay [15] were 0.95 (inactive) and 0.88 (inactive), respectively. Besides, the inhibition in assay [13] is -2.77% (inactive); in [14], 4.52% (inactive); in [11] it was -20.7% (inactive). In addition, the z-score in [16] is -0.317 (inactive). Besides, the nuclear beta-catenin stimulation was -0.2% (inactive) in assay [3] (at 10 µM) and 0.7% in assay [3] (stimulation, at 2 µM). In addition, the insulin secretion stimulation in assay [4] is -1.4% (inactive). Moreover, in [5], the viability decrease is 55.6% (active). In assay [6], the tube area decrease was -14.9% (inactive). Also, the GLP1 secretion stimulation in assay [7] is -0.3% (inactive). For the same compound, the inhibition of viability in [8] was 18.5% (inactive). Further, the figures for the viability decrease (inhibition) in assay [9] and in [10] were 75.1% (active) and 55% (active), respectively.

`CN(C)CCCN1c2ccccc2Sc2ccc(C(F)(F)F)cc21`: the inhibition in assay [1] was -5% (inactive); in assay [11], 1.69% (inactive). Also, in [2], the fluorescence ratio (interference) was 1 (inactive). In addition, the nuclear beta-catenin stimulation was 41.9% (active) in [3] (at 10 µM) and 3.5% in assay [3] (stimulation, at 2 µM). Moreover, in assay [4], the insulin secretion stimulation was 5.8% (inactive). Further, the viability decrease in assay [5] was 68.5% (active). Moreover, in [6], the tube area decrease is 45.1% (active). Further, the GLP1 secretion stimulation in [7] is 17.9% (inactive). Moreover, the inhibition of viability in assay [8] was 88.7% (active). Moreover, the viability decrease (inhibition) in assay [9] was 137% (active); in [10], 101% (active).
